Most compounds without a hit are left out; they make up all but 3% or so of the library.
Rv3671c inh: inhibitors of M. tuberculosis serine protease Rv3671c | 0.048% of 320,000 active | P9WHR9 | inhibition, % at 5.96 µM; in the data active = inhibition above about 38%;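 note: extracellular domain of Rv3671c used as enzyme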
Target sequence (P9WHR9 whole entry, looked up, the tested form may be a part): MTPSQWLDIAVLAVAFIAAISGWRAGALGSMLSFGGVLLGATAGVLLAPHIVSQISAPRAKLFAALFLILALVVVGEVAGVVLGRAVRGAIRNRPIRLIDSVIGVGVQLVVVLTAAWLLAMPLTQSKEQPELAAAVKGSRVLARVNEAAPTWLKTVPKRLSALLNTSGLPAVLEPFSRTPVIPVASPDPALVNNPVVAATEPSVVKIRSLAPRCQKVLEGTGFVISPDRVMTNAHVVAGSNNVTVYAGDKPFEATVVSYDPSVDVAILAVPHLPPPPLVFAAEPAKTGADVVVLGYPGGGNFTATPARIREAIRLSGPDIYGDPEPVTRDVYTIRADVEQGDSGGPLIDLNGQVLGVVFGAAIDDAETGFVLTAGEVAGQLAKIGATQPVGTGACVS
GDH-TPI counter: inhibits GDH-TPI coupling enzymes, artifact for Mtb FBA screen; GDH-TPI coupled enzyme counterscreen, NADH absorbance; inhibition, % at 4.8 µM; 1.2% of 360,000 active; in the data active = inhibition above about 30%
FBA Mtb inh: inhibits M. tuberculosis FBA enzyme; P9WQA3; purified M. tuberculosis FBA, fluorescence read-out; inhibition, % at 1 µM; 2.3% of 360,000 active; in the data active = inhibition above about 27%
BioA inh: BioA (M. tuberculosis) enzyme inhibition | purified M. tuberculosis BioA enzyme, plate reader | 0.096% of 360,000 active | inhibition, % at 9.99 µM; in the data active = inhibition above about 40%
FadD28 FP inh: M. tuberculosis FadD28 bisubstrate binding inhibition | 0.22% of 360,000 active | FadD28 bisubstrate probe binding, fluorescence polarization | inhibition, % at 12.5 µM; in the data active = inhibition above about 8.5%, passing the limit was not always enough
Numbers stand for hits; i = inactive; nt = no result given; + = active, no number.

SMILES	Rv3671c inh	GDH-TPI counter	FBA Mtb inh	BioA inh	FadD28 FP inh
CCC1CN(C(=O)NCc2cccc(OC)c2)c2cc(Cl)ccc2O1 (stereo unspecified)	nt	i	i	i	i
COc1ccc(OC)c(-n2c(O)c(C=Nc3c(C)n(C)n(-c4ccccc4)c3=O)c(=O)[nH]c2=S)c1	i	32.5	i	i	i
O=C(Cc1ccc(Br)cc1)N/N=C/c1ccc(-c2cccc(C(=O)O)c2)o1	i	62	i	i	i
Cc1nnc(NC(=O)c2oc3ccccc3c2C)s1	i	i	i	i	i
COc1ccc(CN(C(=O)CSc2nnc(-c3ccccc3C)o2)c2ccc(F)cc2)cc1	i	i	+	i	i
C[C@@H]1CCCCO[C@H](CN(C)S(C)(=O)=O)[C@@H](C)CN([C@@H](C)CO)C(=O)c2cc(NC(=O)Cc3ccccc3)ccc2O1	nt	nt	nt	i	nt
CCOC(=O)Cc1csc(NC(=O)/C=C/c2ccco2)n1	i	75	i	nt	i
CN1CCN(c2ccc(CNC(=O)C3Cc4c(-c5ccc6c(c5)OCO6)ccnc4O3)cc2)CC1 (stereo unspecified)	nt	i	i	i	i
O=C(Nc1nccs1)c1sc2cc(Cl)ccc2c1Cl	i	33.5	i	i	i
CCOC(=O)c1[nH]c2ccc(OC)cc2c1NC(=O)NC(C)C	i	i	35	i	i
Cc1cc(=O)oc2c(C)c(OC(C)C(=O)NCC3CCC(C(=O)O)CC3)ccc12 (stereo unspecified)	i	i	i	i	i
CCCOc1ccc(-c2nc(C#N)c(N3CCC(C(N)=O)CC3)o2)cc1	i	i	+	i	i
CN(C)c1cc(NC(=O)CN2CCCC2)c2ccccc2n1	i	i	i	i	i
O=c1c2ccccc2nc(/C=C/c2ccccc2)n1CCCO	i	35	i	i	i
COCC(=O)N(C)C[C@H]1Oc2cc(C#C[C@@H](C)O)ccc2S(=O)(=O)N([C@@H](C)CO)C[C@H]1C	nt	nt	nt	i	nt
C[C@H](CO)N1C[C@H](C)[C@H](CN(C)Cc2ccc(Cl)c(Cl)c2)Oc2ccc(N(C)C)cc2C1=O	nt	nt	nt	i	nt
Cc1ccc(C(=O)N/N=C\c2cccn2C)cn1	i	54	i	i	i
CCOC(=O)c1ccc(N2C(=O)c3n[nH]c(C)c3C2c2ccc(OC)cc2)cc1 (stereo unspecified)	i	i	i	i	i
CCCCCCCC/C=C\CCCCCCCC(=O)NCCO	i	i	i	i	15
O=C1c2c(O)cc(O)cc2O[C@@]12c1c(cc(O)c3c1O[C@H](c1ccc(O)cc1)[C@@H](O)C3)O[C@@H]2c1ccc(O)cc1	i	36.2	i	i	i
N#C[C@H]1[C@H](c2ccccc2)[C@H](CO)N1C(=O)CN1CCOCC1	nt	nt	nt	i	nt
COc1cc(-c2cc3nc4ccccc4n3c(N)c2C#N)cc(OC)c1OC	i	i	+	nt	i
COc1ccccc1N=c1oc2cc(O)ccc2cc1C(=O)NCC1CCCO1 (stereo unspecified)	i	i	+	nt	i
C[C@@H]1CCCCO[C@@H](CN(C)C(=O)Nc2ccc(F)cc2)[C@H](C)CN([C@@H](C)CO)C(=O)c2cc(NC(=O)C3CCCCC3)ccc2O1	nt	nt	nt	i	nt
CCn1c(=S)sc2c(=O)n(-c3ccccc3)c(=S)[nH]c21	i	35	i	nt	i
SMILES	Rv3671c inh	GDH-TPI counter	FBA Mtb inh	BioA inh	FadD28 FP inh
CO[C@@H]1CN(C)C(=O)c2cc(NC(=O)c3ccccc3)ccc2OC[C@@H](C)NC[C@H]1C	nt	nt	nt	i	nt
C[C@@H]1CN([C@H](C)CO)C(=O)c2cc(NC(=O)c3ccncc3)ccc2O[C@@H](C)CCCCO[C@H]1CN(C)C(=O)Nc1ccccc1	nt	nt	nt	i	nt
COc1ccc([C@H]2CC(=O)C=C(/C=C/c3ccccc3)C2)cc1OC	i	38	i	i	i
CO[C@H]1CN(C)C(=O)c2cc(NC(=O)C3CC3)ccc2OC[C@H](C)N(Cc2cccnc2)C[C@H]1C	nt	nt	nt	i	nt
COc1ccc(C)cc1NC(=O)C1CCCN1C(=O)OCc1ccccc1 (stereo unspecified)	i	i	i	i	i
O=C(N[C@H]1C=C[C@H](CC(=O)N2CCCCC2)O[C@@H]1CO)c1ccc2c(c1)OCO2	nt	nt	nt	i	nt
Cn1cnc(S(=O)(=O)N2C[C@H](O)COC[C@@H]3O[C@@H](CC(=O)N4CCN(c5ccccc5)CC4)CC[C@H]32)c1	nt	nt	nt	i	nt
O=C1NC(=O)/C(=C/c2cccc3ccccc23)S1	i	37	i	i	i
CCc1nc2oc(C(=O)c3ccccc3)c(N)c2c2c1COC(C)(C)C2	i	i	i	nt	i
Cc1ccc(/C=N/NC(=O)c2nnn(-c3nonc3N)c2-c2ccc3c(c2)OCO3)s1	i	47	i	i	i
Cc1ncc(CO)c(CNc2ccc(-c3nc4ccccc4[nH]3)cc2)c1O	nt	41.9	i	i	i
O=C(N/N=C/C(Cl)=C/c1ccccc1)c1ccccc1F	i	i	i	i	i
CC1(C)S/C(=N/N=C/c2ccco2)NC1=O	i	55	i	i	i
CCOC(=O)c1cc2c(=O)n3ccccc3nc2n(Cc2ccco2)c1=NC(=O)c1ccccc1OCC	i	i	172.6	nt	i
CC=Cc1ccc2n(c1=O)C[C@H]1[C@H](CO)[C@@H](C(=O)NCC)N(Cc3nccs3)[C@@H]21 (mixture of isomers)	nt	nt	nt	i	nt
Cc1c(OC(C(=O)O)c2ccccc2)ccc2c3c(c(=O)oc12)CCC3 (stereo unspecified)	nt	i	i	i	i
COc1ccc(/C=N/NC(=O)c2nnn(-c3nonc3N)c2-c2cccs2)cc1OC	i	69	i	i	i
CCCCNC(=O)c1c(C)cc(=O)oc1C	i	33	i	nt	i
C[C@H](CO)N1C[C@H](C)[C@@H](CN(C)C(=O)Nc2ccc3c(c2)OCO3)Oc2ccc(NC(=O)C3CC3)cc2C1=O	nt	nt	nt	i	nt
COc1ccc(C(=O)NNC(=S)NC(=O)c2cc(-c3ccccc3)nc3ccccc23)cc1	i	33	i	i	i
COc1ccccc1N=c1oc2c(OC)cccc2cc1C(=O)NCc1ccco1	i	i	i	i	i
COC(=O)N/N=C/c1ccc(-c2cc(Cl)cc(Cl)c2)o1	i	46	i	i	i
C=CCn1c(O)c(N=NC(=O)C(O)c2ccccc2)c2ccccc21 (stereo unspecified)	i	38.8	i	i	i
O=C(N/N=C/C(Br)=C/c1ccccc1)c1ccccc1F	i	32	i	i	i
CC(C)(C)[S@@](=O)N1Cc2cc(C(=O)NCc3ccccc3F)nc(-c3cccc(-c4cccnc4)c3)c2[C@H]1CCO	nt	nt	nt	i	nt
SMILES	Rv3671c inh	GDH-TPI counter	FBA Mtb inh	BioA inh	FadD28 FP inh
Cc1ccc(/C=N/NC(=O)c2cccnc2)o1	i	i	i	nt	i
N#Cc1nc(-c2ccc(Cl)cc2)oc1N1CCCCC1	i	i	+	nt	i
COc1ccc(-c2cn3ccccc3n2)cc1OC	i	i	158.6	i	i
COc1ccc(Nc2nc3ccccc3n2C)cc1	i	i	i	i	i
BrC(/C=N/Nc1nc(N2CCOCC2)nc(N2CCOCC2)n1)=C/c1ccccc1	i	41	i	i	i
CC(NC(=O)/C(C#N)=C/c1ccc(OCC(=O)O)cc1)c1ccccc1 (stereo unspecified)	i	37	i	i	i

Screens (PubChem BioAssay)
